Bioassay records from PubChem BioAssay.
ALDH1A1 inh: inhibitors of human aldehyde dehydrogenase 1A1. P00352. Purified ALDH1A1, NADH fluorescence, propionaldehyde substrate. Potency, µM (series often up to 75.3 µM), actives largely listed as inhibitors. hit rate 7.3% among 220,000. AID 1030; active = well fitted inhibition curve with a large enough effect, not every such curve was filed as active; inconclusive = small, poorly fitted or top-dose-only effect, or another doubt; inactive = no such curve, though single readings can be large or run the other way
GLA inh pH 4.5: alpha-galactosidase A (human) inhibition, pH 4.5 | purified enzyme, 4-MU-alpha-Gal fluorescence, pH 4.5 | activity change, negative = inhibition, % at 105 µM | 230,000 tested, under 10 active | AID 1467
PNC inhibitor: inhibitors of perinucleolar compartment assembly | PC3M PTB-GFP, PNC prevalence imaging, 16 h; hits give low values | activity change (PNC), negative = inhibition, % at 10 µM | hit rate 3.1% among 140,000;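 active = readout at or below -70, meaning at least 70% loss of cells showing the perinucleolar compartment, a nuclear body marking cancer cells; inconclusive = readout between -30 and a set limit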
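Compounds are pinned in duplicate onto adhered PC3M cells stably expressing GFP-tagged PTB and incubated 16 h at 37 C. Cells are then fixed, nuclei stained with Hoechst, and PNC-positive cells counted.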
12-hLO inh: inhibitors of human 12-lipoxygenase (ALOX12). AID 1452. hit rate 0.12% among 150,000. purified 12-hLO, xylenol orange hydroperoxide absorbance. Potency, µM (top dose mostly 57.1 µM), hits mostly inhibitors; also: nearly all actives have a fitted effect of over 55% in size
Target sequence (P18054 whole entry, looked up): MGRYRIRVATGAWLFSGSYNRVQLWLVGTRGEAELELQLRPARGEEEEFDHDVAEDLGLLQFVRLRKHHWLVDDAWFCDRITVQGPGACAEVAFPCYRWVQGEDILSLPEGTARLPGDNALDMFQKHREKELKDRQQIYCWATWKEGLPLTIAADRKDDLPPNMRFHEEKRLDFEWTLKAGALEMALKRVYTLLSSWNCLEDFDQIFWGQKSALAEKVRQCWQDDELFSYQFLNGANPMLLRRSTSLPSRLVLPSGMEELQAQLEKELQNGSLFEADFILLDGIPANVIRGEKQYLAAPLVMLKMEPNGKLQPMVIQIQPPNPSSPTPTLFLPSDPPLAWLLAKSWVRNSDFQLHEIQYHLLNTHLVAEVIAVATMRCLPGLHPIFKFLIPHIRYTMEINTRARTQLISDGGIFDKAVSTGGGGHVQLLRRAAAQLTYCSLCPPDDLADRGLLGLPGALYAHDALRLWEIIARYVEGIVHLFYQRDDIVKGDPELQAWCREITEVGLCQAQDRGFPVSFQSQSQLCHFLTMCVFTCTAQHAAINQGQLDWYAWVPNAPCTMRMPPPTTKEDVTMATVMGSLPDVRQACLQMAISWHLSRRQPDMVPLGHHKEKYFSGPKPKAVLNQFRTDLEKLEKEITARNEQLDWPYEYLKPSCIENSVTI
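Hydroperoxide output read as Fe(III)-xylenol orange absorbance, 573-to-405 nm ratio, after 30 min reaction with 40 uM arachidonic acid. Enzyme: 150 nM purified human 12hLO, 15 min compound preincubation; 25 mM Hepes pH 7.0, room temperature.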
HPGD block: blocks human HPGD enzyme activity | hit rate 4.3% among 150,000 | purified HPGD, NADH fluorescence kinetic, PGE2 substrate | Potency, µM, hits mostly inhibitors | P15428; active = well fitted inhibition curve with a large enough effect, not every such curve was filed as active; inconclusive = small, poorly fitted or top-dose-only effect, or another doubt; inactive = no such curve, though single readings can be large or run the other way
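20 nM HPGD preincubated 15 min at room temperature with compound in 50 mM Tris-HCl pH 8, 0.01% Tween 20. Started with 1 mM NAD+ and 30 uM prostaglandin E2; NADH fluorescence (360/450 nm) read 5 times over 30-s intervals, last minus first.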
GLA spleen mod: inhibitors or activators of human alpha-galactosidase in spleen homogenate | P06280 | human spleen homogenate, 4MU-alpha-Gal fluorescence, 40 min | Potency, µM (doses to about 80 µM), most hits filed as inhibitors | hit rate 0.008% among 240,000 | AID 2107
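Spleen homogenate 1 ug + cpd (titration) + 4-MU-alpha-D-galactopyranoside 1 mM; 37C 40 min; 50 mM citrate/phosphate pH 5.0, 0.01% Tween-20; stop pH 10; fluorescence 365/440; AC50 via Hill.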
Of the large screens only hits and unclear results are named; the others gave an inactive call. Sampled rows, rich in hits. Any-hit rate of the full collection: about 10%. Unless noted, calls follow the shape of the dose curve; as a rule, active = well fitted curve in the direction sought with a large enough effect; inconclusive = small, poorly fitted or top-dose-only effect, or another doubt; inactive = no such curve, though single readings can be large; an effect the other way counts as inactive or inconclusive.

N#Cc1c(/N=C/C=C/c2ccccc2)sc2c1CCCC2	ALDH1A1 inh 7.94µM, GLA inh pH 4.5 inconclusive, HPGD block 22.4µM
COC(=O)C/C=C\[C@@H](C)[C@@H](/C=N\OCC[C@H]1C=C[C@H](OC(C)=O)[C@@H](COC(C)=O)O1)NS(=O)(=O)c1ccc(C)cc1	none (no result: GLA inh pH 4.5, PNC inhibitor, 12-hLO inh, HPGD block)
CC(C)c1nc(SCC(=O)N2CCc3ccccc32)n[nH]1	none (no result: PNC inhibitor, 12-hLO inh, HPGD block)
O=C(O)C1C2CC3C(OC(=O)C31)C2Cl (stereo not drawn)	none
O=C(Nc1cc(C(=O)N2CCCC2)ccc1N1CCCC1)c1ccccc1	ALDH1A1 inh inconclusive, PNC inhibitor -111, HPGD block 25µM
CCOC(=O)Nc1ccc(S(=O)(=O)Nc2cc(C)nc(C)n2)cc1	none
CC(C)c1nc(SCC(=O)Nc2ccc(N(C)C)cc2)c2ccccc2n1	ALDH1A1 inh inconclusive (no result: PNC inhibitor, 12-hLO inh, HPGD block)
O=S(=O)(c1ccccc1)c1nc(-c2ccccc2)oc1NCc1cccnc1	ALDH1A1 inh 25.1µM, PNC inhibitor inconclusive
O=C(CCC1CCCC1)NC1CCCCC1	HPGD block 16µM
CCCNC(=S)Nc1ccc(S(N)(=O)=O)cc1	none (no result: PNC inhibitor, 12-hLO inh, HPGD block)
COC(=O)c1cc(NC(=O)CN(c2ccc(OC)cc2)S(=O)(=O)c2ccc(F)cc2)ccc1Cl	PNC inhibitor -119
C=C1CC[C@H](O)C/C1=C/C=C1\CCC[C@]2(C)C([C@H](C)CC[C@@H](O)C(C)(C)O)CC[C@@H]12 (stereo partly drawn)	none (no result: GLA inh pH 4.5, PNC inhibitor, 12-hLO inh, HPGD block)
CCOC(=O)c1ccc(NC(=O)CSCCC(=O)O)cc1	ALDH1A1 inh 32µM (no result: PNC inhibitor, 12-hLO inh, HPGD block)
Cn1c(SCC(=O)N2CCOCC2)nnc1-c1cccc(NC(=O)c2ccccc2F)c1	ALDH1A1 inh 25.1µM
CN1CCN(C(=S)C(=O)Nc2ccc(Br)cc2)CC1	ALDH1A1 inh 7.9µM (no result: PNC inhibitor, 12-hLO inh, HPGD block)
Cc1nnc(SC(C)C(=O)Nc2ccc3c(c2)OCCO3)s1 (stereo not drawn)	none
Cc1ccc(-c2nc3ccccc3c(=O)n2NC(=S)N(C)C)cc1	ALDH1A1 inh inconclusive, HPGD block 28µM
CC1Cc2ccccc2N1C(=O)CNc1ccccc1N1CCCCC1 (stereo not drawn)	ALDH1A1 inh 13µM (no result: PNC inhibitor, 12-hLO inh, HPGD block)
O=C1CCCc2oc3c(c21)CCCC3	ALDH1A1 inh inconclusive (no result: PNC inhibitor, 12-hLO inh, HPGD block)
O=C(O)c1ccc2c(=O)n(-c3ccc(F)cc3)c(=S)[nH]c2c1	none (no result: PNC inhibitor, 12-hLO inh, HPGD block)
CCC(C)c1ccc(O[C@@H]2O[C@H](CO)[C@@H](O)[C@H](O)[C@H]2NC(C)=O)cc1 (stereo partly drawn)	none (no result: PNC inhibitor, 12-hLO inh)
COc1cccc(C(=O)Oc2cc3c4c(c2)C(C)=CC(C)(C)N4C(=O)C3=O)c1	ALDH1A1 inh 8.9µM, HPGD block 28µM
CCOC(=O)CSc1nc2c(sc3ccc([N+](=O)[O-])cc32)c(=O)n1Cc1ccco1	ALDH1A1 inh inconclusive, PNC inhibitor -87
Cc1ncc(C[n+]2csc(CCOP(=O)(O)OP(=O)(O)O)c2C)c(N)n1	none (no result: ALDH1A1 inh, GLA inh pH 4.5, PNC inhibitor, 12-hLO inh, HPGD block)
COc1ccc(NC(=O)c2cn(CCC#N)nc2-c2cccs2)cc1	none
COc1ccc(CCNC(=O)C2CCC(CNS(=O)(=O)c3ccc(F)cc3)CC2)cc1OC (stereo not drawn)	ALDH1A1 inh inconclusive (no result: PNC inhibitor, 12-hLO inh, HPGD block)
O=C(/C=C/c1cccc([N+](=O)[O-])c1)NCCSCc1c(Cl)cccc1Cl	ALDH1A1 inh inconclusive, PNC inhibitor inconclusive
O=C(/C=C/c1cccc([N+](=O)[O-])c1)NCCSCc1ccc(Cl)cc1	ALDH1A1 inh 22.4µM
O=c1[nH]c(-c2ccccc2O)nc2ccccc12	HPGD block 2.82µM (no result: PNC inhibitor, 12-hLO inh)
C[C@H](N[C@@H](C)COc1ccccc1)[C@H](O)c1ccc(O)cc1	none (no result: PNC inhibitor)
COc1cc2c3c(c1)C(C)=CC(C)(C)N3C(=O)C2=O	ALDH1A1 inh 3.5µM (no result: PNC inhibitor, 12-hLO inh, HPGD block)
CO[Si](CCCNCCC[Si](OC)(OC)OC)(OC)OC	none (no result: GLA inh pH 4.5, PNC inhibitor)
Cc1cc(OCCCC(=O)N2CCCCC2)cc(C)c1Cl	ALDH1A1 inh inconclusive, PNC inhibitor inconclusive, HPGD block 7.9µM
Cc1ccc(C2(C)NC(=O)N(CC(=O)NCc3cccs3)C2=O)cc1 (stereo not drawn)	PNC inhibitor -108.4, HPGD block inconclusive
Cc1ccc(C(=O)Nc2ccccc2C(=O)N2CCCCCC2)cc1	none (no result: PNC inhibitor, 12-hLO inh, HPGD block)
Cc1ccc(CNC(=O)CCS(=O)(=O)c2cc(Br)cc3c2N(C(=O)C2CC2)CC3)o1	ALDH1A1 inh 10µM, PNC inhibitor inconclusive, HPGD block inconclusive
COc1ccc(C(=O)Oc2cc3c4c(c2)C(C)=CC(C)(C)N4C(=O)C3=O)cc1OC	ALDH1A1 inh inconclusive, HPGD block 32µM
